These results are taken from the supplement of paper PMC10849652.

About 8,800 targets were measured; listed, in parts, are those with a hit and a random draw of the rest. About 0.5% of all pairs of compound and target were hits.

Chain of UniProt Q13409 (Q13409 whole entry, looked up): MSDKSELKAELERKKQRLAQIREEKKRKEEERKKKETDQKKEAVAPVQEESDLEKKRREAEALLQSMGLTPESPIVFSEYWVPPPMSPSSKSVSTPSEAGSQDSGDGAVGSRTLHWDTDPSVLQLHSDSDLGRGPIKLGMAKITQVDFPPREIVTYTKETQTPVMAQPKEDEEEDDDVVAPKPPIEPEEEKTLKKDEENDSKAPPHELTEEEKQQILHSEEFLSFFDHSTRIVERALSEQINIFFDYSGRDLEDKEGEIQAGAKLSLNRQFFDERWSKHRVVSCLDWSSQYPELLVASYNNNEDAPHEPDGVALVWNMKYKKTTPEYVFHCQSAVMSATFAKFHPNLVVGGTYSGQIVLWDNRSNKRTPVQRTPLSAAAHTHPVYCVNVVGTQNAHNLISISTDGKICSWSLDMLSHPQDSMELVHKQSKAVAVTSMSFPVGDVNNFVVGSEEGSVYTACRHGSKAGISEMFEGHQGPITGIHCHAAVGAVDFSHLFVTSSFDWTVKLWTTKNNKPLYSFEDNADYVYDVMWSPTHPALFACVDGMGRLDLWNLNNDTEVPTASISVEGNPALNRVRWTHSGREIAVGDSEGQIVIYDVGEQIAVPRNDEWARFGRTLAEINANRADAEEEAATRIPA
Chain of UniProt Q9NPA0 (Q9NPA0 whole entry, looked up): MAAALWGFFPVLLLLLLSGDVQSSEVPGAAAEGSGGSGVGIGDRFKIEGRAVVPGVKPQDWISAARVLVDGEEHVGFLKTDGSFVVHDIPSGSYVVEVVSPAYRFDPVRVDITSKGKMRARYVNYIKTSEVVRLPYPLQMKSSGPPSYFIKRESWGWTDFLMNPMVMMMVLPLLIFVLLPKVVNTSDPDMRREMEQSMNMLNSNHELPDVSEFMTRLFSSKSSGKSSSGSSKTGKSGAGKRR
Chain of UniProt P57678 (P57678 whole entry, looked up): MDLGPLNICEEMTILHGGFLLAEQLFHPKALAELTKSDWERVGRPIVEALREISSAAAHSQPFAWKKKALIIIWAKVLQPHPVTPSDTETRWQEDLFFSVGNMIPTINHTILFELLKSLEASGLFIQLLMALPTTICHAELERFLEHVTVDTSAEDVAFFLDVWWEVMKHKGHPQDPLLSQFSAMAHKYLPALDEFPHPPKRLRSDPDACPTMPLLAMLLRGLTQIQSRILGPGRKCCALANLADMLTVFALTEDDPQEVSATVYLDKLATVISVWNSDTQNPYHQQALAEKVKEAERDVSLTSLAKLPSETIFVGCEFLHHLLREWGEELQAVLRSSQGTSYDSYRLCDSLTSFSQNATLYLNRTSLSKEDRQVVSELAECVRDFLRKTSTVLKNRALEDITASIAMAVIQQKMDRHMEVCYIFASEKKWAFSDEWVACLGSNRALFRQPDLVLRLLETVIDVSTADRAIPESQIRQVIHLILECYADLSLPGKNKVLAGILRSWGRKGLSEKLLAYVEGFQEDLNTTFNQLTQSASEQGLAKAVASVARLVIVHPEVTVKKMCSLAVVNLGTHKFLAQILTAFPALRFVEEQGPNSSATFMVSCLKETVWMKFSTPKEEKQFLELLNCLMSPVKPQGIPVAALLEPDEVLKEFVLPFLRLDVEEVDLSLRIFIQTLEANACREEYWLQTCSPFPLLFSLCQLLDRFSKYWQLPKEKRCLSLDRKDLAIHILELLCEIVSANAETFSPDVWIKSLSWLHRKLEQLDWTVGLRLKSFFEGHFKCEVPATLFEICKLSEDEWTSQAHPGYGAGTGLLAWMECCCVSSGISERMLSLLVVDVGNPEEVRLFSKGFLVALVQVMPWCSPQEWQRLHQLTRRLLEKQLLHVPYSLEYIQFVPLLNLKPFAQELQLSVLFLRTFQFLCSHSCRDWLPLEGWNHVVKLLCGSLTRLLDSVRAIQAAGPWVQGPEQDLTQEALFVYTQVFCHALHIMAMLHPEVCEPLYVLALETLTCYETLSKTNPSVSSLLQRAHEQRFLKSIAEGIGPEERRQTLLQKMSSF
Chain of UniProt P85037 (P85037 whole entry, looked up): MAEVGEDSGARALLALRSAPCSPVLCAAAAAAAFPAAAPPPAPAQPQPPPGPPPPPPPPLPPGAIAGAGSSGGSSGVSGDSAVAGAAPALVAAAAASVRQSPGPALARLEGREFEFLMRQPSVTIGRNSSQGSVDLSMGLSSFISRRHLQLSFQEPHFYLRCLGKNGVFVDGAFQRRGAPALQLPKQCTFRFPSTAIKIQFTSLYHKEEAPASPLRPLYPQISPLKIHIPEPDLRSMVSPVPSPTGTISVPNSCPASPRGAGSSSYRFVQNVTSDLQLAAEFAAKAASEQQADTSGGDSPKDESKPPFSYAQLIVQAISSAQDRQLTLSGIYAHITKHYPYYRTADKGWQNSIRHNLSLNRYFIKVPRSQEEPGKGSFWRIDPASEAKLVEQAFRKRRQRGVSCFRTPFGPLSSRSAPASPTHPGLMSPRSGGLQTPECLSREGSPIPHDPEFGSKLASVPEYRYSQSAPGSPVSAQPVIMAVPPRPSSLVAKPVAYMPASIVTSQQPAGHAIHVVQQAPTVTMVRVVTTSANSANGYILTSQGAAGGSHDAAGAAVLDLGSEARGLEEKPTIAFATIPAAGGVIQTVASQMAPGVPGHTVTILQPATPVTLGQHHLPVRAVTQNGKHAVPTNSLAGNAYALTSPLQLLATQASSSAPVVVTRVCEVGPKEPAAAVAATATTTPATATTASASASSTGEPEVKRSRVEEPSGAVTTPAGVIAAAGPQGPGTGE
Chain of UniProt O75477 (O75477 whole entry, looked up): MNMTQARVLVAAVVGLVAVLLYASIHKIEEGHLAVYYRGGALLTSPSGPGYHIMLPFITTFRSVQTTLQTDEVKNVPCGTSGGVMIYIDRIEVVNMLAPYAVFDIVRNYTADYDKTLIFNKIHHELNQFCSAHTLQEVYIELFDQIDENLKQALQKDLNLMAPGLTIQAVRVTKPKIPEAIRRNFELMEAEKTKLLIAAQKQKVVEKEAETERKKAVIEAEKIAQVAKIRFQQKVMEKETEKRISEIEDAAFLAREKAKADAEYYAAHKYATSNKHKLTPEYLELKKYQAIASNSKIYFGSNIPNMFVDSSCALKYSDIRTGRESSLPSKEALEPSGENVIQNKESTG
Chain of UniProt Q9H410 (Q9H410 whole entry, looked up): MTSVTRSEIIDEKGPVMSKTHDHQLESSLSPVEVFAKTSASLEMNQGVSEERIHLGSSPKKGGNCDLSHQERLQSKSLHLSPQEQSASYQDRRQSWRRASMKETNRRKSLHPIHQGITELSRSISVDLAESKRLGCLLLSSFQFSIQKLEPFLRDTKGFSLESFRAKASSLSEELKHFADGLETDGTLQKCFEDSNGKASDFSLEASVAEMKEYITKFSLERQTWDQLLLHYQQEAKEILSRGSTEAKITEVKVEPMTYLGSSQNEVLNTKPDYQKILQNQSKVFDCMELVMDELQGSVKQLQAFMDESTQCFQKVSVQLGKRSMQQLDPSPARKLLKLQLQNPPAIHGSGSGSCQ
Chain of UniProt Q9BPY3 (Q9BPY3 whole entry, looked up): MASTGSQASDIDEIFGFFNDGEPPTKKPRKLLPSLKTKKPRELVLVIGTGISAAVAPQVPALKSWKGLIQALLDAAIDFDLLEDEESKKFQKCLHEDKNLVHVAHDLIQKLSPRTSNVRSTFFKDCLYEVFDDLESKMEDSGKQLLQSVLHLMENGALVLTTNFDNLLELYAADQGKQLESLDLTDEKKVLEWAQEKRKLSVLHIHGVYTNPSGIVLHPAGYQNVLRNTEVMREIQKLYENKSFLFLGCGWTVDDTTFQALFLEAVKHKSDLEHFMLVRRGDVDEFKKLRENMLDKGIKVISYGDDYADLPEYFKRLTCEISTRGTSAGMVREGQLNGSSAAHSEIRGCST
Chain of UniProt Q6Y7W6 (Q6Y7W6 whole entry, looked up): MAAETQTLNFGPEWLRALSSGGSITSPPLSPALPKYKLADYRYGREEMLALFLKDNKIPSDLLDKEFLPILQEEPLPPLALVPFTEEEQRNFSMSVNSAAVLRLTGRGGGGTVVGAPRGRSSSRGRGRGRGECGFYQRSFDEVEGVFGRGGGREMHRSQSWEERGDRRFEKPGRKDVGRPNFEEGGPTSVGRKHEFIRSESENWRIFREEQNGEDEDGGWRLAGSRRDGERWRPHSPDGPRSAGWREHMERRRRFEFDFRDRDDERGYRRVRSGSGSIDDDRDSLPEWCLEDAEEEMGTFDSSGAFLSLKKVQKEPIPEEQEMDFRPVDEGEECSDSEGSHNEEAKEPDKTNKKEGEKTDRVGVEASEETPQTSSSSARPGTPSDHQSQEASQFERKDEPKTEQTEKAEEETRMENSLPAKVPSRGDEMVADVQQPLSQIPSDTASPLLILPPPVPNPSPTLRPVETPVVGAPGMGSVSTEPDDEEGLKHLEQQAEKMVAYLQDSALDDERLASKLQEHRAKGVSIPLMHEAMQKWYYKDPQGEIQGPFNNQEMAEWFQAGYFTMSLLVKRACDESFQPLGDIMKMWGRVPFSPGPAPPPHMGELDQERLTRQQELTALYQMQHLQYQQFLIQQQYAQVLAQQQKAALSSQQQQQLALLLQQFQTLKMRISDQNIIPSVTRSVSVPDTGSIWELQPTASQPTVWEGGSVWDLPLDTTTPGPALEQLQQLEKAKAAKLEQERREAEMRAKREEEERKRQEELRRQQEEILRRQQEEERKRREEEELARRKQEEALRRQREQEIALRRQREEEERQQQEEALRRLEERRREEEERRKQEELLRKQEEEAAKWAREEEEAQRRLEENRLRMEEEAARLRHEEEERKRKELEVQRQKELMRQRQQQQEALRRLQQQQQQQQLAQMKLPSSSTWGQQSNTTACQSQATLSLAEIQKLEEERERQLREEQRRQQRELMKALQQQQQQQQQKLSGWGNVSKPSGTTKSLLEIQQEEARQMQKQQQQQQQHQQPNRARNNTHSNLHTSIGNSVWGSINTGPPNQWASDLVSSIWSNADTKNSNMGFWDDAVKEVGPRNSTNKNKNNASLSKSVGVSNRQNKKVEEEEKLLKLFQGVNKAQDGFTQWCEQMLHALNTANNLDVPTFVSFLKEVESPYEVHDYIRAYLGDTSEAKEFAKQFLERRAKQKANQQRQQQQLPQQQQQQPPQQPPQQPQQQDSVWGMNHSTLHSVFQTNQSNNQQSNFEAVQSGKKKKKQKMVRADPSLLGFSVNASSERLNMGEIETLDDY

Compound in one assay: CNc1nc(-c2ccc3c(N)n[nH]c3c2)cc(N2C[C@@H](C(=O)NC3CCCCC3)CC[C@H]2C)n1
Put plainly: log2 fold change, soluble protein after heating vs DMSO (PISA); higher = thermal stabilisation; K562 lysate, 10 uM; active = over 0.2 and 3.5 SD of the protein, either way, in both replicates (recomputed). The method, boiled down:
(§1)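 To prepare the extract, K562 pellets were dounce-homogenised in PBS pH 7.4 with 1 mM MgCl2, giving crude material at 1 mg/mL protein. This was treated with 10 μM compound for 30 min, then heated in aliquots for 3 min over 48°C-58°C before pooling and addition of NP-40 to 0.5% at 4°C. Centrifugation at 21,000xg for 90 min left soluble protein in the supernatant, which TMTpro 16plex LC-MS/MS quantified with equalised channel sums. Results are log-two fold changes in thermal stability compared with solvent controls, from duplicates.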
Take GEMIN4 (UniProt P57678): the log2 fold change is -0.072 (inactive).
For the target ERAL1 (UniProt O75616), the log2 fold change was -0.015 (inactive).
The same measure, in the same setting: for EMC7 (UniProt Q9NPA0) the value was -0.008 (inactive); for EED, A0A5F9ZI63, 0.036 (inactive); for FAM118B (UniProt Q9BPY3), -0.009 (inactive).
Still for that read-out and setting: to GBF1 (UniProt Q92538) belongs 0.004 (inactive); to FLT4 (UniProt P35916), -0.081 (inactive); to ERLIN1 (UniProt O75477), -0.066 (inactive).
On the same count and under the same terms, to EAPP (UniProt Q56P03) belongs 0.107 (inactive).
As to GIGYF2 (UniProt Q6Y7W6), the log2 fold change is 0.019 (inactive).
The same measure, in the same setting: for FOXK1 (UniProt P85037) the value was 0.059 (inactive).
Still for that read-out and setting: to EIF2B4 (UniProt Q9UI10) belongs -0.058 (inactive); to GAPDH (UniProt P04406), 0.018 (inactive); to EEF1AKMT4 (UniProt P0DPD7), 0.188 (inactive).
The same measure, in the same setting: to FYCO1 isoform 4 (UniProt Q9BQS8) belongs -0.006 (inactive); to ETHE1 (UniProt O95571), -0.021 (inactive); to FBXO22 (UniProt Q8NEZ5), -0.004 (inactive).
Consider EP300 (UniProt Q09472), for which the log2 fold change was 0.006 (inactive).
Take GEMIN2 (UniProt O14893): the log2 fold change is 0.013 (inactive).
Same read-out and setting: to DYNC1I2 isoform 2 (UniProt Q13409) belongs -0.039 (inactive).
For the target DYNC1I2 isoform 5 (UniProt Q13409), the log2 fold change is 0.012 (inactive).
On to EPB41, A0A2R8Y783, for which the log2 fold change is -0.13 (inactive).
On the same count and under the same terms, for FYN (UniProt P06241) the value was -0.069 (inactive); for FXR2 (UniProt P51116), -0.018 (inactive).
Same read-out and setting: for FPGT (UniProt O14772) the value was -0.02 (inactive); for FHOD1 (UniProt Q9Y613), 0.006 (inactive).
As to EFCAB14 (UniProt O75071), the log2 fold change is -0.058 (inactive).
Same read-out and setting: for DSN1 (UniProt Q9H410) the value was 0.04 (inactive); for FAM83D (UniProt Q9H4H8), 0.022 (inactive); for EWSR1 isoform 5 (UniProt Q01844), 0.021 (inactive).
On the same count and under the same terms, to FAM83A (UniProt Q86UY5) belongs 0.015 (inactive); to GABPB1 isoform 3 (UniProt Q06547), -0.039 (inactive); to DUS2 (UniProt Q9NX74), -0.045 (inactive).
Same read-out and setting: to EIF2AK2 (UniProt P19525) belongs 0.083 (inactive).

Compound in a further assay: COC(=O)N[C@@H](C)CNc1nccc(-c2cn(C(C)C)nc2-c2cc(Cl)cc(NS(C)(=O)=O)c2F)n1 [encorafenib]
The description is as above. The essentials: as §1
Regarding GEMIN4 (UniProt P57678), the log2 fold change was 0.022 (inactive).
The same measure, in the same setting: for ERAL1 (UniProt O75616) the value was -0.018 (inactive); for EMC7 (UniProt Q9NPA0), 0.026 (inactive).
As to EED, A0A5F9ZI63, the log2 fold change was 0.004 (inactive).
As for FAM118B (UniProt Q9BPY3), the log2 fold change was 0.026 (inactive).
With GBF1 (UniProt Q92538), the log2 fold change was 0.036 (inactive).
On to FAT2 (UniProt Q9NYQ8), for which the log2 fold change was -0.092 (inactive).
FLT4 (UniProt P35916): the log2 fold change was -0.129 (inactive).
For ERLIN1 (UniProt O75477), the log2 fold change is 0.086 (inactive).
Still for that read-out and setting: to EAPP (UniProt Q56P03) belongs -0.014 (inactive); to GIGYF2 (UniProt Q6Y7W6), 0.092 (inactive).
FOXK1 (UniProt P85037): the log2 fold change was 0.009 (inactive).
EIF2B4 (UniProt Q9UI10): the log2 fold change was 0.114 (inactive).
Take GAPDH (UniProt P04406): the log2 fold change was -0.045 (inactive).
Regarding EEF1AKMT4 (UniProt P0DPD7), the log2 fold change is 0.042 (inactive).
Still for that read-out and setting: to FYCO1 isoform 4 (UniProt Q9BQS8) belongs 0.033 (inactive); to ETHE1 (UniProt O95571), 0.008 (inactive); to FBXO22 (UniProt Q8NEZ5), -0.014 (inactive).
For EP300 (UniProt Q09472), the log2 fold change was 0.031 (inactive).
As for GEMIN2 (UniProt O14893), the log2 fold change is 0.095 (inactive).
On the same count and under the same terms, to DYNC1I2 isoform 2 (UniProt Q13409) belongs 0.011 (inactive); to DYNC1I2 isoform 5 (UniProt Q13409), -0.007 (inactive).
FBXO45 (UniProt P0C2W1): the log2 fold change was -0.062 (inactive).
As to EPB41, A0A2R8Y783, the log2 fold change is -0.523 (inactive).
On the same count and under the same terms, for FYN (UniProt P06241) the value was 0.092 (inactive).
Turning to GAA (UniProt P10253), the log2 fold change is 0.097 (inactive).
Still for that read-out and setting: for FXR2 (UniProt P51116) the value was 0.06 (inactive); for FPGT (UniProt O14772), 0.011 (inactive); for FHOD1 (UniProt Q9Y613), 0.021 (inactive).
Same read-out and setting: for EFCAB14 (UniProt O75071) the value was 0.038 (inactive); for DSN1 (UniProt Q9H410), 0.006 (inactive); for FAM83D (UniProt Q9H4H8), 0.026 (inactive).
On the same count and under the same terms, for EWSR1 isoform 5 (UniProt Q01844) the value was -0.022 (inactive); for FAM83A (UniProt Q86UY5), 0.02 (inactive).
In the case of GABPB1 isoform 3 (UniProt Q06547), the log2 fold change is -0.006 (inactive).
As to DUS2 (UniProt Q9NX74), the log2 fold change was -0.027 (inactive).
On to EIF2AK2 (UniProt P19525), for which the log2 fold change is 0.087 (inactive).
